Assay results taken from publication PMC5540273 (PLoS ONE, 2017).

How the values were obtained:
Details in all cases: concentration: 1 μM, replicates: in singlicate; n = 1
IKK-alpha = test system: T1, IKK-alpha
T1 construct: gene CHUK

IKK-beta = test system: T2, IKK-beta
T2 construct: gene IKBKB

IKK-epsilon = test system: T3, IKK-epsilon
T3 construct: gene IKBKE

INSRR = test system: INSRR
INSR = test system: INSR
IRAK1 = test system: IRAK1
IRAK3 = test system: IRAK3
IRAK4 = test system: IRAK4
ITK = test system: ITK
[1] = test system: JAK1(JH1domain-catalytic)
[2] = test system: JAK1(JH2domain-pseudokinase)
[3] = test system: JAK2(JH1domain-catalytic)
[4] = test system: JAK3(JH1domain-catalytic)
JNK1 = test system: T4, JNK1
T4 construct: gene MAPK8

JNK2 = test system: T5, JNK2
T5 construct: gene MAPK9

JNK3 = test system: T6, JNK3
T6 construct: gene MAPK10

KIT-autoinhibited = test system: KIT-autoinhibited
KIT = test system: KIT
LATS1 = test system: LATS1
LATS2 = test system: LATS2
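Also: KINOMEscan kinase panel screen.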

Row | Structure (SMILES) | %Inh (IKK-alpha) [%] | %Inh (IKK-beta) [%] | %Inh (IKK-epsilon) [%] | %Inh (INSRR) [%] | %Inh (INSR) [%] | %Inh (IRAK1) [%] | %Inh (IRAK3) [%] | %Inh (IRAK4) [%] | %Inh (ITK) [%] | %Inh [1] [%] | %Inh [2] [%] | %Inh [3] [%] | %Inh [4] [%] | %Inh (JNK1) [%] | %Inh (JNK2) [%] | %Inh (JNK3) [%] | %Inh (KIT-autoinhibited) [%] | %Inh (KIT) [%] | %Inh (LATS1) [%] | %Inh (LATS2) [%]
1 | COc1cccc2c(-c3ccncc3)c(-c3ccc(F)cc3)nn12 [GW468513] | 0 | 14 | 3 | 9 | 11 | 28 | 24 | 7 | 8 | 0 | 67 | 11 | 0 | 96 | 99.8 | 99.9 | 0 | 8 | 0 | 8
2 | Cl.O=C(Nc1ccc(Oc2ccc3[nH]c(NC(=O)c4ccco4)nc3c2)cc1)Nc1cc(C(F)(F)F)ccc1F [GW683134] | 85 | 49 | 0 | 55 | 52 | 20 | 0 | 23 | 8 | 91.2 | 0 | 43 | 0 | 15 | 33 | 0 | 1 | 100 | 30 | 0
3 | Cc1ccc(O)cc1Nc1ccnc2cc(-c3ccc(CN4CCCCC4)o3)ccc12 [GW557777] | 0 | 0 | 0 | 4 | 0 | 0 | 0 | 0 | 56 | 1 | 7 | 0 | 15 | 0 | 0 | 0 | 56 | 100 | 0 | 22
4 | O=C1NC(=O)C(c2ccccc2Cl)=C1Nc1cccc(Cl)c1 [SB-342409] | 18 | 36 | 0 | 1 | 7 | 28 | 0 | 32 | 14 | 1 | 0 | 24 | 65 | 19 | 12 | 3 | 0 | 0 | 0 | 0
5 | Cc1nn2c(=O)cc(N3CCO[C@H](C)C3)nc2n1Cc1cccc(Cl)c1Cl [GSK2373693] | 36 | 81 | 0 | 0 | 4 | 78 | 0 | 25 | 15 | 9 | 0 | 22 | 0 | 16 | 9 | 7 | 0 | 51 | 0 | 0
6 | CN(c1ccc(F)c(NC(=O)c2cccc(OC(C)(C)C#N)c2Cl)c1)c1ccc2nc(NC(=O)C3CC3)sc2n1 | 0 | 0 | 29 | 0 | 0 | 0 | 8 | 0 | 0 | 10 | 3 | 0 | 0 | 11 | 0 | 20 | 6 | 99.8 | 0 | 35
7 | CCNc1nccc(-c2c(-c3ccc(F)cc3)ncn2C2CCN(C)CC2)n1 | 0 | 0 | 0 | 100 | 0 | 0 | 21 | 0 | 0 | 0 | 80 | 0 | 0 | 75 | 96.4 | 96.3 | 0 | 0 | 0 | 0
8 | Nc1ncc(-c2cn[nH]c2)c2scc(-c3ccc4c(c3)CCN4C(=O)Cc3ccccc3)c12 [GSK2593067] | 0 | 31 | 50 | 24 | 13 | 0 | 25 | 0 | 25 | 2 | 0 | 43 | 0 | 13 | 12 | 2 | 12 | 100 | 0 | 55
9 | Cc1ccc(Nc2ccnc(Nc3ccc(C)c(F)c3)n2)cc1O.Cl [GW582868] | 38 | 18 | 0 | 0 | 0 | 42 | 76 | 25 | 9 | 29 | 62 | 48 | 0 | 31 | 16 | 12 | 3 | 93.8 | 0 | 0
10 | Cc1cccc(Nc2nc(NCCN)ncc2C(N)=O)c1 [GSK1292139] | 28 | 16 | 0 | 0 | 22 | 61 | 0 | 60 | 8 | 27 | 96.6 | 54 | 0 | 43 | 4 | 23 | 9 | 72 | 0 | 76
11 | Cn1cc(-c2ccc3c(c2)CCN3C(=O)Cc2cc(F)cc(F)c2F)c2c(N)ncnc21 [GSK2634140] | 0 | 12 | 75 | 0 | 0 | 7 | 6 | 0 | 20 | 1 | 0 | 11 | 0 | 15 | 24 | 4 | 0 | 99.1 | 80 | 7
12 | N#CC1(c2cccc(C(=O)Nc3cccc(Oc4ccc5nc(NC(=O)C6CC6)sc5n4)c3)c2)CC1 | 0 | 0 | 0 | 0 | 0 | 0 | 0 | 0 | 0 | 8 | 15 | 0 | 0 | 0 | 0 | 0 | 76 | 99.9 | 0 | 0
13 | c1ccc(Oc2ccc(Nc3ccnc4cc(-c5ccc(CN6CCCCC6)o5)ccc34)cc2)nc1 [GW567143] | 12 | 8 | 0 | 5 | 10 | 24 | 0 | 6 | 10 | 0 | 0 | 2 | 0 | 22 | 30 | 7 | 8 | 96.5 | 0 | 0
14 | CS(=O)(=O)c1cccc(CNc2nc(Nc3ccc4c(c3)CCC(=O)N4)ncc2C(F)(F)F)c1 | 0 | 0 | 48 | 20 | 16 | 0 | 22 | 0 | 0 | 50 | 94.3 | 99.6 | 100 | 49 | 27 | 48 | 30 | 44 | 0 | 0
15 | COc1cc(Nc2nccc(N3CCC(NC(=O)Nc4ccc5c(c4)OCO5)C3)n2)cc(OC)c1OC (stereo not shown) [GSK1379766] | 27 | 11 | 29 | 0 | 25 | 80 | 85 | 44 | 10 | 12 | 47 | 89 | 0 | 34 | 0 | 35 | 5 | 66 | 0 | 12
16 | Cc1ccc(NC(=O)c2ccnc(N3CCCCC3)c2)cc1-c1ccc(C(=O)NCC2CC2)cc1 [GW775610] | 0 | 0 | 0 | 0 | 0 | 0 | 0 | 0 | 51 | 52 | 0 | 90 | 95.2 | 42 | 43 | 28 | 8 | 87 | 0 | 0
17 | CC(C)NCC(Cc1ccccc1)NC(=O)c1cc(Br)c(-c2ccnc3[nH]ccc23)s1.Cl.Cl (stereo not shown) [GSK1383281] | 0 | 23 | 30 | 0 | 0 | 15 | 2 | 12 | 3 | 35 | 0 | 71 | 82 | 28 | 12 | 12 | 0 | 50 | 100 | 70
18 | Cl.Cl.NCC(NC(=O)c1cc(-c2cccnc2)c(-c2ccnc3[nH]ccc23)s1)c1ccccc1 (stereo not shown) [GSK1323434] | 14 | 54 | 21 | 0 | 0 | 76 | 1 | 8 | 10 | 15 | 0 | 31 | 79 | 44 | 61 | 41 | 0 | 19 | 0 | 11
19 | CN(C)c1ncnc2nc[nH]c12 [SKF-31736] | 23 | 15 | 0 | 9 | 0 | 43 | 0 | 4 | 0 | 0 | 34 | 0 | 30 | 23 | 0 | 0 | 19 | 0 | 0 | 0
20 | CN(C)CCOc1ccc(-c2cc(-c3ccc(Cl)c(O)c3)c(-c3ccncc3)[nH]2)cc1.Cl.Cl [SB-684387] | 9 | 82 | 30 | 0 | 14 | 16 | 0 | 0 | 0 | 20 | 23 | 33 | 10 | 3 | 34 | 36 | 2 | 5 | 0 | 30
